Screening results deposited in PubChem by several laboratories.
CYP2C19 act – cytochrome P450 2C19 (human) activation; 96,000 tested, under 10 active; AID 1025; recombinant CYP2C19, luciferin-H EGE luminescence; stronger effect = higher value; 0 = fully inhibited enzyme, 1 = untreated enzyme; P33261; activation factor at 5 µM;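 active means activation factor of at least 2 at 5 µM in the primary screen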
Target sequence (P33261 whole entry, looked up): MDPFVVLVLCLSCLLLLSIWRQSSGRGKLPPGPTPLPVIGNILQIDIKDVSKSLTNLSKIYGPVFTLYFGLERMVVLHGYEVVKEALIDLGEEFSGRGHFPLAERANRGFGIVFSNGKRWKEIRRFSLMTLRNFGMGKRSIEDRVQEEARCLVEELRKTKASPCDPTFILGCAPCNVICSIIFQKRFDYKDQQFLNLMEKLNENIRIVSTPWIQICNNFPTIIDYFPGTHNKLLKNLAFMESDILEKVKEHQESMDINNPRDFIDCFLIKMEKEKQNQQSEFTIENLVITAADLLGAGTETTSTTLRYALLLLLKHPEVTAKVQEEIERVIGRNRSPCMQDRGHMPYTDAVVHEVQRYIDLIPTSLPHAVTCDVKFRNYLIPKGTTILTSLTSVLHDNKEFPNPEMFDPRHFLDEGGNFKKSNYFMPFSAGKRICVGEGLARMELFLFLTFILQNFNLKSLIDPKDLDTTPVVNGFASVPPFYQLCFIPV
CYP2C9 inh – inhibitors of human CYP2C9. P11712. CYP2C9 Supersomes, luciferin-H conversion, luminescence. inhibition, % at 5 µM. hit rate 20% among 96,000;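 active means blocking of liver enzyme CYP2C9 beyond about 50% at 5 µM, limit read from the data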
CYP2C19 inhib – inhibitors of human CYP2C19. CYP2C19 Supersomes, luciferin-H EGE luminescence, 30 min. inhibition, % at 5 µM. hit rate 21% among 96,000. AID 778;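 active means CYP2C19 inhibition above a set limit at 5 µM in the primary screen, cut at about 50% in these data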
hDAT+cocaine – human DAT dopamine uptake with cocaine, either direction; Q01959; LLC-PK1 hDAT cells, [14C]-dopamine uptake with cocaine IC80; actives deviate in either direction; B-score at 10 µM; hit rate 1.3% among 110,000;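 active means Z score or B-score, a plate-position-corrected score, falls beyond the plate's 99.7% confidence bounds, in either direction; inactive means both scores lie inside the 99.7% bounds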
CYP2C9 activ – increases human cytochrome P450 2C9 activity | P11712 | recombinant CYP2C9, luciferin-H conversion, luminescence; stronger effect = higher value; factor 1 = untreated enzyme, 0 = blocked | activation factor at 5 µM | hit rate 1.4% among 96,000 | AID 1024;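 active means activation factor of 2 or more for CYP2C9 at a 5 µM dose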
D1 allo mod – D1 dopamine receptor (human) allosteric modulation; P21728; HEK293 D1, CRE-luciferase, dopamine EC30 potentiation; actives deviate in either direction; B-score at 10 µM; hit rate 5.9% among 58,000; AID 641;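 active means luminescence count or its row- and column-corrected plate score outside the 99.7% band of the plate's sample wells, on either side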
Numbers stand for hits; – = inactive; · = no result shown. The list is not random: actives were taken first. Their share in the collection is about 28%.

SMILES	CYP2C19 act	CYP2C9 inh	CYP2C19 inhib	hDAT+cocaine	CYP2C9 activ	D1 allo mod
O=c1c(-c2ccc(F)cc2)coc2c3c(ccc12)OCCO3	–	–	–	–	–	–
COc1cccc2cc(-c3nnc(SCC(=O)Nc4nc(C)cs4)n3C)oc12	–	–	–	–	–	–
COc1ccc(NC(=O)CCNS(=O)(=O)c2ccc(Br)s2)cc1	–	68.2	–	–	–	·
O=C(CSc1ncn[nH]1)NCc1ccccc1	–	–	–	–	–	·
Cc1cc2ccccc2n2c(SCC(=O)NCc3cccs3)nnc12	–	–	64	·	–	·
Cc1nc(-c2ccccc2)sc1-c1nc(-c2cccs2)ncc1S(=O)(=O)c1ccccc1	–	62	–	–	–	·
O=C1N=C(N2CCOCC2)S/C1=C1\C(=O)N(Cc2ccccc2)c2ccc(Br)cc21	–	62	–	·	–	–
COc1ccc(CCNS(=O)(=O)c2cccs2)cc1	–	90	99	–	–	–
C1=CC2c3ccccc3NC(c3ccncc3)C2C1 (stereo not given)	–	73	82	–	–	–
CCOCCCNC(=O)C(NC(=O)c1cnccn1)c1ccc(OC)cc1 (stereo not given)	–	–	–	–	–	–
CCOC(=O)C1CCCN(C(=O)c2cc(-c3ccc(C)cc3)on2)C1 (stereo not given)	–	–	–	–	–	–
CCN1CC=C2C(C1)C(c1ccc(Cl)s1)C(C#N)=C(N)C2(C#N)C#N (stereo not given)	–	93	70	·	–	–
CC(C)NC(=O)C(=O)NCCc1ccc(Cl)cc1	–	–	92	–	–	·
O=C(NCCc1ccccc1)c1nc2c(nnn2Cc2ccccc2Cl)c(=O)[nH]1	·	·	·	–	·	·
COc1ccc(S(=O)(=O)Nc2ccc(O)c3ccccc23)cc1	–	67.1	97.4	–	–	–
O=c1[nH]c2cccnc2n1Cc1ccccc1	–	94	51	–	–	·
Cc1noc(C)c1COc1ccc(C(=O)OCC(=O)N2CC(=O)Nc3ccccc32)cc1	–	–	–	–	–	·
Cc1cc(NC(=O)CSc2nc3ccccc3[nH]2)no1	–	–	–	–	–	–
CCOC(=O)c1cccc(NC(=O)CSc2nnc(COc3ccccc3C)o2)c1	–	–	–	–	–	–
C[C@H]1CCC[C@@]2(O[C@H](CCO)C[C@H](O)[C@H]2O)O1	·	·	·	–	·	·
COc1ccccc1NC(=O)N1CCN(c2ccccc2F)CC1	–	–	–	–	2.4	–
CC(=O)c1cc2c(cc1NS(=O)(=O)c1ccc(C)cc1)OCCO2	–	–	–	–	–	–
CC1(C)CC(=O)N(CC(=O)NCc2ccccc2)c2ccccc2S1(=O)=O	–	–	69	–	–	–
CC(C)=CC(=O)OCC(=O)Nc1nc(C)c(Cl)cc1Cl	–	–	83	–	–	–
CCOc1ccc(C2=Nn3cnnc3SC2)cc1	–	–	95	–	–	–
SMILES	CYP2C19 act	CYP2C9 inh	CYP2C19 inhib	hDAT+cocaine	CYP2C9 activ	D1 allo mod
CC(=O)c1ccc(NC(=O)C2CCC(C)NC2=O)cc1 (stereo not given)	–	–	–	–	–	–
CCNC(=S)NC1CC2CCC(C1)N2Cc1ccccc1 (stereo not given)	–	–	52	–	–	·
Cc1cc(C(=O)OCC(=O)Nc2ncc(C(F)(F)F)cc2Cl)c(C)o1	–	–	–	–	–	–
CC(=O)Nc1ccc(NC(=O)C/C(C)=N/NC(=O)C(=O)N2CCCC2)cc1	–	–	–	–	–	·
Cc1cc(C(=O)COc2ccc(-c3nnco3)cc2)c(C)n1Cc1ccccc1	–	62	60	–	–	–
CC(=O)c1c(COC(=O)c2cccnc2)nc2ccccc2[n+]1[O-]	–	–	–	–	–	–
C/C=C\C(=O)Nc1cccc(C2=NOC3(C2)C[C@H](C(N)=O)N(C(=O)Cc2ccc([N+](=O)[O-])cc2)C3)c1 (stereo not given in full)	·	·	·	–	·	·
O=C(C1CCCN(Cc2ccncc2)C1)N1CCc2ccccc2C1 (stereo not given)	–	67	96	–	–	–
CN(C)c1nc(OCC(=O)NC(C)(C)C)nc(N(C)C)n1	–	–	–	–	–	–
CC1(c2ccccc2)NC(=O)N(CC(=O)NC(=O)NCc2ccco2)C1=O (stereo not given)	–	–	–	–	–	·
Cc1ccc(NC(=O)c2ccc(-n3cncn3)c([N+](=O)[O-])c2)cc1	–	91.3	100.3	–	–	·
O=C(c1ccccc1)N(Cc1cccs1)C1CCS(=O)(=O)C1 (stereo not given)	–	–	–	–	–	–
CN(C)c1nc(N)nc(CSc2nnnn2-c2ccc(F)cc2)n1	–	–	76	–	–	·
CCCCOC(=O)n1c(=O)oc2ccccc21	–	–	–	–	–	–
C[C@@H](C(=O)NCc1ccccn1)[C@@H]1C[C@@]1(C)[C@@H](NC(=O)OCc1ccccc1)c1ccccc1	·	·	·	–	·	·
CCOC(=O)N1CCN(C(=O)CCCOc2ccccc2)CC1	–	–	–	–	–	–
Cc1cccc(NC(=O)c2cc(NC(=O)c3ccco3)ccc2N2CCCCC2)c1	–	–	–	–	–	–
O=C(c1cccc(COc2ccc(Cl)cc2Cl)c1)N1CCN(c2ccccn2)CC1	–	69.9	53.8	–	–	–
COC(=O)C1CCN(C(=O)C(C)Oc2ccc(Cl)cc2Cl)CC1 (stereo not given)	–	–	89.6	–	–	–
CCn1c(SCC(=O)c2c[nH]c3ccccc23)nnc1-c1cccs1	–	–	70	–	–	–
Cc1ccc(C(=O)CNc2nc3c(c(=O)[nH]c(=O)n3C)n2Cc2ccccc2)cc1	–	79.0	88.4	–	–	–
Cc1ccc(CCNC(=O)CCNS(=O)(=O)c2ccc3c(c2)oc(=O)n3C)cc1	–	–	58.4	–	–	–
O=C(CSc1ccc2c(c1)OCCO2)Nc1ccc2c(c1)OCO2	–	92	100	–	–	·
CCN(CC)C(=O)CN(c1cc2c(cc1OC)oc1ccccc12)S(=O)(=O)c1ccc(C)cc1	–	–	–	–	–	·
Cc1ccc(C(=O)Cn2nnc3c(sc4nc5c(c(-c6ccccc6)c43)CCC5)c2=O)cc1	–	–	–	–	–	·
SMILES	CYP2C19 act	CYP2C9 inh	CYP2C19 inhib	hDAT+cocaine	CYP2C9 activ	D1 allo mod
O=C(CCC(=O)c1cccs1)c1cccs1	·	·	·	–	·	·
COc1cccc(C(O)CC(N)=O)c1 (stereo not given)	–	–	–	–	–	–
COc1ccc(N2CCN(C(=O)CCNS(=O)(=O)c3ccc4c(c3)CCC(=O)N4)CC2)cc1	·	·	·	–	·	–
O=C(Nc1ccc(SC(F)F)cc1)c1cccc2nc3ccccc3nc12	–	–	–	–	–	·
CCOc1cccc(N2C(=O)CC(NCc3ccc(S(N)(=O)=O)cc3)C2=O)c1 (stereo not given)	–	–	–	–	–	–
O=C(Nc1ccc(Cl)cc1)N1CC=CCC1	–	–	–	–	–	–
CC1CCCN(Cc2cccc(Oc3ccccc3)c2)C1 (stereo not given)	–	–	67.3	–	–	·
